Test results as given in PubChem BioAssay (Tox21).
Unmarked numbers belong to inactive results. Inconclusive results are not listed. A call without a number means that no potency is given here. Active and inactive are the calls of the source. Unless noted, the call rests on the fitted dose curve; in most records, active means well fitted curve in the direction sought with a large enough effect in the repeat runs; inconclusive means weak or mixed curves; inactive means no such curve, though single readings can be large; an effect the other way counts as inactive or inconclusive.

Assays:
[1] = target: Luciferin 4-monooxygenase (Photinus pyralis) (UniProt P08659); assay: qHTS assay to identify small molecule inhibitors of firefly luciferase (AID 1224835); further: nearly all actives have a fitted effect of over 25% in size; further: potency means the concentration at half of the fitted maximal effect
How it was run: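 Quantitative HTS format; KM concentrations of both substrates. Purified P. pyralis FLuc activity quantified from luminescence images.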

[2] = qHTS assay to identify small molecule antagonists of the constitutive androstane receptor (CAR) signaling pathway - cell viability counter screen (AID 1224837); further: nearly all actives have a fitted effect of over 45% in size; further: potency means the concentration at half of the fitted maximal effect
How it was run: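 Counter screen run in HepG2-CYP2B6-hCAR cells: 4 hr settle, compound titration (15 concentrations) with 50 nM CITCO, 23 hr at 37 C/5% CO2, CellTiter-Fluor fluorescence.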

[3] = target: Nuclear receptor subfamily 1 group I member 3 (Homo sapiens) (UniProt Q14994); assay: qHTS assay to identify small molecule antagonists of the constitutive androstane receptor (CAR) signaling pathway (AID 1224838); further: nearly all actives have a fitted effect of over 40% in size; further: potency means the concentration at half of the fitted maximal effect
How it was run: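 Cell line: HepG2 double-stable for hCAR and CYP2B6-2.2kb reporter. Agonist: CITCO, 50 nM final. Compounds: 15 concentrations, 24 h, 37 C. Detection: ONE-Glo luminescence.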

[4] = target: Nuclear receptor subfamily 1 group I member 3 (Homo sapiens) (UniProt Q14994); assay: qHTS assay to identify small molecule agonists of the constitutive androstane receptor (CAR) signaling pathway (AID 1224839); further: nearly all actives have a fitted effect of over 15% in size; further: potency means the concentration at half of the fitted maximal effect;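 on activation: HepG2 cells stably carrying human CAR and a CYP2B6 luciferase reporter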
How it was run: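 HepG2 cells stably expressing hCAR and a CYP2B6-2.2kb luciferase reporter were treated with compounds at 15 concentrations plus 0.75 uM PK11195 (final) for 24 h at 37 C; luminescence was read after ONE-Glo addition.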

[5] = qHTS assay to identify small molecule antagonists of the estrogen related receptor signaling pathway with the pleiotropic PPARgamma coactivator (PGC) from Tox21 10K library - cell viability counter screen (AID 1224840; active means well fitted cell-killing curve with a large enough effect in the repeat runs, not every such curve was filed as active; further: nearly all actives have a fitted effect of over 40% in size; further: potency means the concentration at half of the fitted maximal effect)
How it was run: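 Following seeding of 2,000 PGC/ERR cells/well and 6 hours' incubation, test compounds were delivered in DMSO. The plates then sat 17.5 hours at 37 C before a fluorogenic live-cell protease reagent (CellTiter-Fluor) was read after 30 min.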

[6] = qHTS assay to identify small molecule antagonists of the estrogen related receptor signaling pathway with the pleiotropic PPARgamma coactivator (PGC) from Tox21 10K library (AID 1224841; call rule not given here; further: actives are mostly falling curves and most rising ones were filed inactive; nearly all actives have a fitted effect of over 50% in size; further: potency means the concentration at half of the fitted maximal effect)
How it was run: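 qHTS antagonist format: PGC/ERR cells, 2k/well, compound in DMSO by pin transfer after 6 h attachment, 18 h treatment at 37 C, One-Glo luminescence read at 30 min.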

[7] = qHTS assay to identify small molecule agonists of the estrogen related receptor signaling pathway with the pleiotropic PPARgamma coactivator (PGC) from Tox21 10K library (AID 1224842); further: nearly all actives have a fitted effect of over 15% in size
How it was run: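 PGC/ERR reporter cells (NTP line) were seeded 2,000 per well, rested 6 h at 37 C/5% CO2, then pin-dosed with compounds in DMSO for 18 h at 37 C; luciferase read by One-Glo luminescence after 30 min at room temperature.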

[8] = target: Thyrotropin receptor (Homo sapiens) (UniProt P16473); assay: qHTS assay to identify small molecule agonists of the thyroid stimulating hormone receptor (TSHR) signaling pathway (AID 1224843; calls by dose curve; further: nearly all actives have a fitted effect of over 45% in size)
How it was run: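 TSHR-expressing HEK293 cells (800 per well) were exposed to compounds for 30 min at room temperature. cAMP was then detected by HTRF competition with cAMP-d2 and anti-cAMP cryptate, read after 1 h at room temperature. Fifteen concentrations, triplicate.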

[9] = qHTS assay to identify small molecule agonists of the estrogen related receptor (ERR) signaling pathway from Tox21 library (AID 1224849; calls by dose curve; further: nearly all actives have a fitted effect of over 15% in size); conditions: ERR reporter cell line, ONE-Glo luciferase, 18 h; at 92.4 µM (top of the series) unless noted
How it was run: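 Screening used an NTP-provided ERR luciferase cell line. Compounds in DMSO were added 6 h after seeding and left 18 h at 37 C before a 30 min ONE-Glo step and luminescence reading.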

[10] = qHTS RealTime-Glo MT Cell Viability Assay in HEK293 cells - 32 hour (AID 1224868); further: nearly all actives have a fitted effect of over 50% in size; further: potency means the concentration at half of the fitted maximal effect
How it was run: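 HEK293 cells seeded with NanoLuc/prosubstrate reagent, rested 5 h at 37 C, then dosed and kept at 37 C up to 40 h. Nonlytic real-time luminescence from viable cells read at 0, 8, 16, 24, 32 and 40 h.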

[11] = A CellTox Green Cytotoxicity Assay to monitor cytotoxicity in HEK293 cells - 0 hour (AID 1224869); further: nearly all actives have a fitted effect of over 50% in size; further: potency means the concentration at half of the fitted maximal effect
How it was run: (§1)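 Fluorescence intensity, read at 0, 8, 16, 24, 32 and 40 h of compound treatment, reflected dye binding to DNA of dead HEK293 cells; compounds (23 nL, DMSO) were added 5 h after plating cells with reagent.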

[12] = qHTS RealTime-Glo MT Cell Viability Assay in HepG2 cells - 40 hour (AID 1224870); further: nearly all actives have a fitted effect of over 50% in size; further: potency means the concentration at half of the fitted maximal effect
How it was run: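 HepG2 cells mixed with RealTime-Glo MT reagents (NanoLuc plus cell-permeant prosubstrate) were seeded at 600 cells/well, incubated 5 h at 37 C/5% CO2, then pinned with compounds in DMSO; nonlytic luminescence tracked viability during 40 h treatment.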

[13] = A CellTox Green Cytotoxicity Assay to monitor cytotoxicity in HEK293 cells - 40 hour (AID 1224871); further: nearly all actives have a fitted effect of over 45% in size; further: potency means the concentration at half of the fitted maximal effect
How it was run: as §1

[14] = qHTS assay to identify small molecule agonists of the hypoxia (HIF-1) signaling pathway - cell viability counter screen (AID 1224844; calls by dose curve; further: nearly all actives have a fitted effect of over 50% in size; further: potency means the concentration at half of the fitted maximal effect)
How it was run: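 Cells (HRE-bla ME-180, 2,000 per well) sat 5 hrs at 37C, got compound for 17 hrs, were read for CCF4-AM FRET, and were finally lysed with CellTiter-Glo for a 30 min room-temperature luminescence read.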

[15] = qHTS assay to identify small molecule agonists of H2AX - cell viability counter screen (AID 1224847; calls by dose curve; further: nearly all actives have a fitted effect of over 30% in size; further: potency means the concentration at half of the fitted maximal effect)
How it was run: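 Wild-type CHO-K1 cells (10% FBS medium) were plated overnight at 37C, exposed to compounds at 15 concentrations for 3 hr at 37C (0.76% DMSO final), and viability was read as CellTiter-Glo luminescence after 30 min at room temperature.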

[16] = qHTS assay to identify small molecule antagonists of the estrogen related receptor (ERR) signaling pathway from Tox21 library (AID 1224848); further: nearly all actives have a fitted effect of over 50% in size; further: potency means the concentration at half of the fitted maximal effect
How it was run: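 Cells: ERR line, 2,000/well; 6 h preincubation 37 C/5% CO2. Cpd in DMSO via pin tool; 18 h, 37 C. ONE-Glo, 30 min RT, luminescence.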

[17] = qHTS assay to identify small molecule agonists of H2AX (AID 1224845; active means well fitted activation curve with a large enough effect in the signal ratio in the repeat runs, not every such curve was filed as active; the % refers to the signal ratio)
How it was run: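 Wild-type CHO-K1 cells plated overnight, then exposed 3 hr at 37C to compounds at 15 concentrations (0.76% DMSO). Lysed, then HTRF anti-pH2AX(S139)-cryptate/anti-H2AX-d2 detection after 24 hr at room temperature; emissions 665 and 620 nm.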

[18] = qHTS assay to identify small molecule agonists of the hypoxia (HIF-1) signaling pathway (AID 1224846; active means well fitted activation curve with a large enough effect in the signal ratio in the repeat runs, not every such curve was filed as active; the % refers to the signal ratio)
How it was run: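 A low-serum medium (0.5% dialyzed FBS) holding 2,000 HRE-bla ME-180 cells per well is preincubated for 5 hrs, dosed with compounds by pintool, and kept a further 17 hrs at 37C, 5% CO2 before CCF4-AM FRET detection of beta-lactamase.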

[19] = qHTS RealTime-Glo MT Cell Viability Assay in HepG2 cells - 24 hour (AID 1224867); further: nearly all actives have a fitted effect of over 50% in size
How it was run: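 HepG2 cells (600/well) were dispensed with RealTime-Glo reagents, incubated 5 h at 37 °C, then treated with compounds in DMSO for up to 40 h. Nonlytic NanoLuc luminescence reflecting viable cells was read at each stated time point.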

[20] = qHTS assay to identify small molecule agonists of the constitutive androstane receptor (CAR) signaling pathway - cell viability counter screen (AID 1224836); further: nearly all actives have a fitted effect of over 45% in size
How it was run: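 HepG2 cells stably carrying hCAR and a CYP2B6-2.2kb reporter were plated 4 h, then given compounds at 15 concentrations plus PK11195 (final 0.75 uM). After 23 h at 37 C, viability was read by CellTiter-Fluor fluorescence.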

Chain of Nuclear receptor subfamily 1 group I member 3 (Homo sapiens) (Q14994 whole entry, looked up): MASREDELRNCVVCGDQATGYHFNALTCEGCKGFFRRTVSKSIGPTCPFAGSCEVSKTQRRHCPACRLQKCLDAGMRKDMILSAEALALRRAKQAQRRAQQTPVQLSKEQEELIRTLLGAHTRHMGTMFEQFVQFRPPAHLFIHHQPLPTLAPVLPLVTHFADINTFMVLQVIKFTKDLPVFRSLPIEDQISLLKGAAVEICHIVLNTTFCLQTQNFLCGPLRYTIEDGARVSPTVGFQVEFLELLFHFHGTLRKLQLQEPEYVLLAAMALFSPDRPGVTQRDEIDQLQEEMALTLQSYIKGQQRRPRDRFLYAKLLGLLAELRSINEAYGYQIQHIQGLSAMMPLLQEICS
Chain of Luciferin 4-monooxygenase (Photinus pyralis) (P08659 whole entry, looked up): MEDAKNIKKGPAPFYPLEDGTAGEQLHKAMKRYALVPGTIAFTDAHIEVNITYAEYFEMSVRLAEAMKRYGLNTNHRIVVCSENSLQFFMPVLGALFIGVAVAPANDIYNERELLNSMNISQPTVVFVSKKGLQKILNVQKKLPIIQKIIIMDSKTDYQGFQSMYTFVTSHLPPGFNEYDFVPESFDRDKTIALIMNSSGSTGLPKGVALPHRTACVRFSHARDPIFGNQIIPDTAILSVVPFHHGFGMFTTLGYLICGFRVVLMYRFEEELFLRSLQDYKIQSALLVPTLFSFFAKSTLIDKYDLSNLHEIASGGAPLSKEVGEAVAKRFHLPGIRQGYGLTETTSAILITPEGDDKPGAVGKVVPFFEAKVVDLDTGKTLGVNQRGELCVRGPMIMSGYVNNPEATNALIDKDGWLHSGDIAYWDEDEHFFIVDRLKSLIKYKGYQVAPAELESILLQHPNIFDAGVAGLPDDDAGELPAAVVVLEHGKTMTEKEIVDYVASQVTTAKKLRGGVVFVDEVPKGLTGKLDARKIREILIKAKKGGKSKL
Chain of Thyrotropin receptor (Homo sapiens) (P16473 whole entry, looked up): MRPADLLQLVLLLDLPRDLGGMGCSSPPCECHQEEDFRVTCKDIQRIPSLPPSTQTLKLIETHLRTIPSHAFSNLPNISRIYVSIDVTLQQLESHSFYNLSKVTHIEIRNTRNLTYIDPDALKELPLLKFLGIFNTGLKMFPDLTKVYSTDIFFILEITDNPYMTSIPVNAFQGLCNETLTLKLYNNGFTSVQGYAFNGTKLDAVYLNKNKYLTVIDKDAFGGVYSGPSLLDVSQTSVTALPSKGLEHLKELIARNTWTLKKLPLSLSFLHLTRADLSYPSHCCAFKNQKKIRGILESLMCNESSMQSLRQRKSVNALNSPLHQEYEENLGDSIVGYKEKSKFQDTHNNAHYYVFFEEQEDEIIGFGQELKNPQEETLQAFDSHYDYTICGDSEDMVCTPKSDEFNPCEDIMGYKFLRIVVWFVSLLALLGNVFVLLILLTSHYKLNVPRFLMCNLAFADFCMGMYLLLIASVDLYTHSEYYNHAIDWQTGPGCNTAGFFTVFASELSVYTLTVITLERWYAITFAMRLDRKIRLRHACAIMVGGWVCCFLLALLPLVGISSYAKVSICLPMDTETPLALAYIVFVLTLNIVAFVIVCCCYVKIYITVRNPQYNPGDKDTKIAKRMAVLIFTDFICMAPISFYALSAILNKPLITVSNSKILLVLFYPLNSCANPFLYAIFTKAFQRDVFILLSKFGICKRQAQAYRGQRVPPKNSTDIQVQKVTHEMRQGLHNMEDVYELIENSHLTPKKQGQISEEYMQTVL

| Structure (SMILES) | Potency [1] | Potency [2] | Potency [3] | Potency [4] | Potency [5] | Potency [6] | Potency [7] | Potency [8] | activity change, positive = activation [9] | Potency [10] | Potency [11] | Potency [12] | Potency [13] | Potency [14] | Potency [15] | Potency [16] | Potency [17] | outcome [18] | Potency [19] | Potency [20] |
| --- | --- | --- | --- | --- | --- | --- | --- | --- | --- | --- | --- | --- | --- | --- | --- | --- | --- | --- | --- | --- |
| COC(=O)[C@]1(C)CCC[C@@]2(C)[C@H]1CC=C1C=C(C(C)C)CC[C@@H]12 | inactive | inactive | inactive | inactive | inactive | inactive | inactive | inactive | -22.1% | inactive | 24.5 µM (active) | inactive | 38.9 µM (active) | – | – | – | – | – | – | – |
| CCN(CC)c1ccc(N)cc1 | 41 µM (active) | 28.1 µM (active) | 62.8 µM (active) | 7.05 µM (active) | 25 µM (active) | 2.5 µM (active) | – | – | -77.3% | 22.5 µM (active) | – | – | 44.8 µM (active) | inactive | 51.9 µM (active) | 2.5 µM (active) | – | – | – | – |
| Cc1ccc2ccc3cccc4ccc1c2c34 | 35.5 µM (active) | inactive | inactive | 30.6 µM (active) | inactive | inactive | – | inactive | -32.5% | – | – | inactive | – | – | inactive | – | inactive | inactive | inactive | – |
| CC(C)(C)c1n[nH]c(=O)n(N)c1=O | inactive | inactive | – | – | – | inactive | inactive | inactive | -7.06% | inactive | – | inactive | inactive | – | inactive | inactive | inactive | inactive | inactive | inactive |
| NCCCCCCNCCCCCCN | inactive | inactive | inactive | inactive | inactive | inactive | inactive | – | -13.7% | inactive | – | inactive | inactive | – | inactive | inactive | inactive | inactive | inactive | – |
| CCCCCCC(C)Nc1ccc(Nc2ccccc2)cc1 (stereo not drawn) | inactive | inactive | – | – | inactive | – | – | inactive | – | 24.5 µM (active) | inactive | – | – | – | – | – | – | – | – | inactive |
| CCC(C)(C)c1cc(O)c(C(C)(C)CC)cc1O | inactive | inactive | inactive | inactive | – | – | inactive | inactive | -67.5% | 30.9 µM (active) | inactive | inactive | – | – | – | 68.6 µM (active) | – | – | – | – |
| CC(C)CCOCCC(C)C | inactive | inactive | inactive | inactive | inactive | inactive | inactive | inactive | -1.03% | inactive | inactive | – | inactive | inactive | inactive | inactive | inactive | inactive | inactive | – |
| Cc1cc(=O)[nH]c(=O)[nH]1 | inactive | inactive | – | – | – | – | – | inactive | – | inactive | inactive | inactive | inactive | inactive | – | – | inactive | inactive | inactive | inactive |
| CCOC(=O)[C@@](C)(N)Cc1ccc(O)c(O)c1 | inactive | inactive | inactive | inactive | – | inactive | – | inactive | -0.831% [at 42.5 µM] | inactive | inactive | inactive | inactive | – | inactive | inactive | – | – | – | – |
| Cc1ccc(O)cn1 | inactive | inactive | inactive | inactive | inactive | inactive | inactive | inactive | 9.23% | inactive | inactive | inactive | inactive | inactive | inactive | inactive | inactive | inactive | – | – |
| c1ccc(Sc2ccccc2)cc1 | inactive | inactive | – | – | inactive | – | – | – | – | – | inactive | inactive | inactive | inactive | inactive | – | – | inactive | inactive | inactive |
| O=C(O)Cc1ccc(OCCNC[C@H](O)c2ccccc2)cc1 | inactive | inactive | inactive | inactive | inactive | – | – | inactive | – | inactive | inactive | inactive | inactive | inactive | inactive | – | – | inactive | inactive | – |
| CCN=C1C=CC(=C(c2ccc(N(CC)CC)cc2)c2ccc(N(CC)CC)cc2)c2ccccc21 | 28.1 µM (active) | 6.08 µM (active) | 6.08 µM (active) | inactive | 9.63 µM (active) | – | – | – | – | 6.88 µM (active) | – | 19.4 µM (active) | 12.2 µM (active) | 21.7 µM (active) | 35.5 µM (active) | – | – | – | – | – |
| CC(CN(C)C)CN1c2ccccc2CCc2ccccc21 (stereo not drawn) | inactive | inactive | – | – | inactive | – | – | – | – | – | inactive | inactive | inactive | – | inactive | – | inactive | – | inactive | inactive |
